Screening data (PubChem BioAssay)
CRE-bla Fsk = Cell signaling CRE-BLA (Fsk stim); CHO CRE-bla reporter (cAMP response element driving beta-lactamase), forskolin EC10, beta-lactamase ratio; Potency, µM (highest dose often 38.2 µM), inactives show at the highest dose activity change, negative = inhibition, most hits filed as activators; hit rate 2.5% among 71,000; active means well fitted activation curve with a large enough effect in the signal ratio, with a control signal flat, not every such curve was filed as active; inconclusive means small, poorly fitted or top-dose-only effect, or effect the other way, or a change in a side signal; the % refers to the signal ratio; further: potency means the concentration at half of the fitted maximal effect; % of control where 0% means no effect
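Forskolin analogue NKH 477 at EC10 stimulated CRE-driven beta-lactamase in CHO cells alongside compound dilution series. Beta-lactamase was measured with CCF4, excitation 405 nm, emission ratio 460/530 nm.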
HSD17B inh = qHTS Assay for Inhibitors of HSD17B4, hydroxysteroid (17-beta) dehydrogenase 4; Potency, µM (highest dose often 57.1 µM), for inactives: top-dose activity change, negative = inhibition, usual class: inhibitors; recombinant HSD17B10, NADH fluorescence kinetic; 3-hydroxyacyl-CoA dehydrogenase type-2 (Homo sapiens), Q99714; AID 893, 2007; hit rate 7.6% among 75,000;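 further: the protocol describes HADH2 (HSD17B10) and not the HSD17B4 of the title; potency means the concentration at half of the fitted maximal effect; on the % scale 0 is the no-effect control and ±100 the full control effect; nearly all actives have a fitted effect of over 70% in size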
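20 nM HADH2, pH 9.0 Tris/Tween; cpd preinc 15 min RT; start w/ 1 mM NAD+ + 90 uM b-hydroxybutyryl-CoA; kinetic fluor ex360/em450 q30s x 4 min; delta last-first.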
AID923 = qHTS Assay for Allosteric/Competitive Inhibitors of Caspase-1: Spectroscopic Profiling in AFC Spectral Region. Potency, µM (series often up to 57.5 µM), for the others: top-dose fluorescence increase, hits mostly activators. hit rate 1.1% among 75,000. compound fluorescence, AFC spectral region (405/520 nm); further: potency means the concentration at half of the fitted maximal effect; 0% is about no effect
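Compound autofluorescence profiled at 405 nm ex/520 nm em during kinetic caspase 1 run (50 nM enzyme, 5 uM Ac-WEHD-AFC, HEPES pH 7.5, 10 mM DTT). Titration up to 57 uM; baseline from regression intercept, normalized to AFC standard curve.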
4MU fluor = qHTS Assay for Spectroscopic Profiling in 4-MU Spectral Region | compound autofluorescence, 340/450 nm, 4-MU equivalents; active compounds read high | max dye-equivalent concentration, M | hit rate 11% among 59,000 | AID 589, 2007; in the data active means max dye-equivalent concentration above about 10 nM; inconclusive means mostly about 1.1 nM to 9.6 nM
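Compounds in 100 mM Tris, pH 8.0, sat 15 min at room temperature before fluorescence was read at 340 nm excitation/450 nm emission; a per-plate six-point 4-MU standard curve converted signals to dye-equivalent concentration at each compound concentration.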
HADH2 inhib = qHTS Assay for Inhibitors of HADH2 (Hydroxyacyl-Coenzyme A Dehydrogenase, Type II). AID 886, 2007. Potency, µM (doses to about 57.1 µM), without a hit: top-dose activity change, negative = inhibition, most hits filed as inhibitors. recombinant HADH2, NADH fluorescence, beta-hydroxybutyryl-CoA. 3-hydroxyacyl-CoA dehydrogenase type-2 (Homo sapiens), Q99714. hit rate 3.4% among 73,000; further: potency means the concentration at half of the fitted maximal effect; on the % scale 0 is the no-effect control and ±100 the full control effect; nearly all actives have a fitted effect of over 60% in size
Target sequence (Q99714 whole entry, looked up, one chain of several): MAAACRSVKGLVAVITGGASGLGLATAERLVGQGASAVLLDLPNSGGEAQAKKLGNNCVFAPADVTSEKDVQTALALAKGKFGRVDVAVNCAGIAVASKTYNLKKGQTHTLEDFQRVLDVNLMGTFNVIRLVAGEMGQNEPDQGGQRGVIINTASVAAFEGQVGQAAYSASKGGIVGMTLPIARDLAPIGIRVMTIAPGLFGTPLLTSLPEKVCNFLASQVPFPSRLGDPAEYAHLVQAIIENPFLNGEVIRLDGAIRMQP
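His-tagged recombinant enzyme from E. coli, 20 nM, preincubated 15 min RT with compound; reaction started with 1 mM NAD+ and 90 uM beta-hydroxybutyryl-CoA in 100 mM Tris-HCl pH 9.0. NADH fluorescence (ex 360/em 450) read over 4 min; last-minus-first difference.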
A350 autofl = qHTS Assay for Spectroscopic Profiling in A350 Spectral Region | Compound autofluorescence, 340/450 nm, Alexa 350 dye-equivalents; active compounds read high | max dye-equivalent concentration, M | hit rate 11% among 59,000; in the data active means max dye-equivalent concentration above about 10 nM; inconclusive means mostly about 1.1 nM to 9.6 nM
The depositor's hits bear a star; i = inactive; ? = inconclusive; nt = not tested or not shown; [ ] = another dose, or the depositor's remark. The list is not random: actives were taken first. Their share in the collection is about 14%. Unless noted, the call rests on the fitted dose curve; in most records, active means well fitted curve in the direction sought with a large enough effect; inconclusive means small, poorly fitted or top-dose-only effect, or another doubt; inactive means no such curve, though single readings can be large; an effect the other way counts as inactive or inconclusive.

SMILES | CRE-bla Fsk | HSD17B inh | AID923 | 4MU fluor | HADH2 inhib | A350 autofl
CC(C)(C)c1ccc(/C=C/C(=O)Nc2ccc3c(c2)OCCO3)cc1 | nt | -6% | 1% | nt | 6% | nt
COc1cc2c(C(=O)NCc3ccccn3)cn(CC(C)C)c(=O)c2cc1OC | 7.9µM* | -17% | 0% | nt | 0% | nt
O=C(c1csnn1)N1CCC[C@@]2(CCN(c3ccncc3)C2)C1 | 5% | -3% | 3% | i | ? | i
CCc1c(C)sc(NC(=O)c2cc(-c3cc(OC)ccc3OC)on2)c1C#N | ? | -14% | 7% | 9.1e-08M* | ? | 8.1e-08M*
CCc1cccc2c(-c3ccccc3)c3c(nc12)OCC3 | ? | 32µM* | 0% | nt | 7% | nt
O=C(COC(=O)c1ccccc1NC(=O)c1ccco1)Nc1ccc2c(c1)OCO2 | -7% | 25µM* | 1% | i | -6% | ?
O[C@@H](COc1cccc2ccccc12)CN1CCOCC1 | -2%[7.6 µM] | 5%[11.4 µM] | 0%[11.5 µM] | 1.2e-08M* | 9%[11.4 µM] | 1.4e-08M*
Nc1nc2ncc(CNc3ccc(C(=O)N[C@@H](CCC(=O)O)C(=O)O)cc3)nc2c(=O)[nH]1 | 5%[17.1 µM] | 25µM* | 2% | 4.1e-07M* | -15%[25.6 µM] | 3.7e-07M*
Cc1cc(OCC(=O)N2CCCC2)ccc1Cl | ? | 4% | -3% | nt | 20%[11.4 µM] | nt
COC(=O)c1[nH]c2cc(OC)c(OC)cc2c1NC(=O)c1cccc(OC)c1 | 10µM* | 7% | -2% | i | 6% | i
COc1ccc2[nH]c(I)c(CCNC(C)=O)c2c1 | 14% | 1% | -6% | i | -3% | i
CCc1cccc(C)c1NC(=O)CSc1nnc(-c2cc3cc(Br)ccc3o2)n1CC | 9% | 32µM* | -1% | i | ? | i
O=C(NCc1ccco1)c1cc(-c2ccc3c(c2)OCO3)on1 | 7% | 25µM* | 0% | ? | 111% | ?
C1CCN2C[C@H]3C[C@H](CN4CCCCC34)C2C1 (some centres undefined) | nt | 1% | -3% | nt | nt | nt
COc1ccccc1-c1cc(C(F)(F)F)nc(NCc2ccco2)n1 | 15% | 25µM* | -2% | ? | -16% | ?
c1ccc(Oc2nc(NCc3ccco3)nc(NCc3ccco3)n2)cc1 | 2% | -1% | -1% | i | -12% | i
COc1ccc(-c2cc(C(=O)OCC(=O)N3CCCC3)c3ccccc3n2)cc1 | ? | nt | 19% | 1.1e-07M* | 19% | 9e-08M*
CCOc1ccc(S(=O)(=O)Nc2cc(OC)ccc2OC)cc1 | 13µM* | 1% | -1% | i | -3% | i
C[C@@]1(C(NS(=O)(=O)c2cccc3cccnc23)c2ccc(-c3ccccc3)cc2)C[C@H]1C1CCCCC1 (some centres undefined) | -6% | 0% | 0% | nt | -1% | nt
COc1ccc(O[C@H]2C=C[C@@H](c3ccccc3)O[C@H]2COC(=O)N2CCCCC2)cc1 | nt | -2%[11.4 µM] | 2%[11.5 µM] | nt | ? | nt
COc1cccc(C(=O)NC2(C(F)(F)F)N=C3SCCN3C2=O)c1 (centres undefined) | 1% | 9% | -2% | ? | 11% | 1.1e-08M*
CC(C)[C@@H](CC(=O)N[C@@H]1CCCC[C@H]1C(=O)N[C@H](CC(=O)N[C@@H](CCC(=O)O)CC(=O)O)Cc1c[nH]c2ccccc12)NC(=O)C[C@H](CO)NC(=O)[C@@H]1CNCC[C@H]1N | ? | nt | nt | nt | 3% | nt
COc1ccc(OC)c(-c2cc(C(=O)Nc3cccc(Cl)c3)no2)c1 | ? | 32µM* | 2% | 2.9e-07M* | 32µM* | 2.3e-07M*
COC(=O)NC(c1cccs1)C(C(C)=O)C(=O)OC (centres undefined) | nt | 1%[11.4 µM] | -3%[11.5 µM] | nt | -14%[11.4 µM] | nt
O=C(CSc1ncnc2c1oc1ccccc12)Nc1cccc(F)c1 | ? | 1% | -2% | i | 6% | i
SMILES | CRE-bla Fsk | HSD17B inh | AID923 | 4MU fluor | HADH2 inhib | A350 autofl
c1cncc(C2Nc3ccccc3-c3nc4ccccc4n32)c1 (centres undefined) | ? | 25µM* | 14% | 8.6e-07M* | 32µM* | 8.2e-07M*
CC1CCCN(CC(=O)Nc2ccc(S(=O)(=O)NC3CCCCC3)cc2)C1 (centres undefined) | 8% | -3% | 1% | i | -5% | i
COc1ccc(CCNS(=O)(=O)c2cn(C)c(=O)n(C)c2=O)cc1OC | 10% | 32µM* | 4% | nt | ? | nt
O=c1[nH]c(NCCO)nc2c1C1(CCCCC1)Cc1ccccc1-2 | -28% | 32µM* | -1% | 3e-07M* | ? | 2.9e-07M*
COc1ccc(OC)c(-c2cc(C(=O)Nc3cc(C)on3)no2)c1 | 8% | 25µM* | -1% | 2.9e-07M* | 25µM* | 2.5e-07M*
CCOC(=O)c1c(C2COc3ccccc3O2)csc1NC(=O)c1ccco1 (centres undefined) | 2µM* | 5µM* | 4% | 3.6e-08M* | 3.2µM* | 3.4e-08M*
O=C(Nc1c(C(=O)Nc2cccc(F)c2)oc2ccccc12)c1ccc2c(c1)OCO2 | ? | 274% | 12% | 4.8e-07M* | 432% | 5.2e-07M*
CCc1nc(C)c(-c2ccccc2)c(=O)[nH]1 | -15% | 15% | -1% | i | -4% | i
CCOC(=O)CNC(=O)c1cn(CC)c(=O)c2cc(OC)c(OC)cc12 | 5µM* | -3% | 0% | ? | -3% | ?
N#C/C(=C\C1CC=CCC1)c1nc2ccccc2[nH]1 (centres undefined) | 25% | 25µM* | 1% | i | -18% | i
COc1c(O)cccc1O | nt | -4% | -1% | nt | nt | nt
CC1CN(S(=O)(=O)c2cccc(C(=O)OCc3cc(=O)oc4cc(O)ccc34)c2)CC(C)O1 (centres undefined) | -8% | i | 9% | 2.5e-07M* | i | 4.2e-07M*
Cc1ccc(C2/C(=C(\O)c3c(C)nc4ccccn34)C(=O)C(=O)N2CCCN(C)C)o1 (centres undefined) | 14% | 9% | 1% | i | -1% | ?
CN(C)c1cccc(C(=O)n2cc(C(=O)c3cc(F)ccc3O)cn2)c1 | -13% | ? | 0% | ? | -9% | 1.6e-08M*
Cc1n[nH]c(C)c1S(=O)(=O)N1CCCC(C(=O)Nc2ccc3c(c2)OCCO3)C1 (centres undefined) | -2% | -1% | 1% | i | 3% | i
CC(C)NC(=O)N1CCC2(CC1)CCN(C(=O)c1ccco1)CC2 | ? | 3% | 2% | i | 4% | i
O=C(Nc1scc(-c2ccc(F)cc2)c1C(=O)O)c1ccco1 | 17% | -3% | -1% | i | 0% | i
NC(=O)c1ccccc1N/C=C/C(=O)c1ccccc1 | -4% | ? | 13% | 1.4e-08M* | -9% | 1.1e-08M*
